In PubChem BioAssay one finds composite z-score, z-score and composite Z-score data, which are given here for 6 molecules.

For experiment [1], the system named is Human papillomavirus type 1a protein E7 (residues 44-93). Description: small molecules binding HPV E7 44-93 – biochemical, small-molecule microarray, residues 44-93, 635 nm fluorescence, primary screen (AID 1108).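 Also: E7 fragment applied at 1 µg/mL in TBST for 1 h at 4 C; score combines spot fluorescence with its signal to noise ratio.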 To be noted: fluorescence 635 nm, higher = more signal.
Experiment [2] can be described thus: hepatitis C replication reporter changes, two-sided – Huh7 cells, luciferase reporter, HCV replication inhibitor project, primary screen (AID 1109).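 Also: huh7 hepatoma cells harbouring a luciferase neomycin HCV replicon reporter; luciferase luminescence as measure of HCV replicon replication; test concentration not given here.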 Conditions: Huh7 HCV replicon luciferase reporter, 48 h; higher = more signal.
The target of experiment [3] is Left-right determination factor 2 (Homo sapiens) (UniProt O00292). Description: small molecules binding LEFTY2 protein – biochemical, small-molecule microarray, 635 nm fluorescence scan, primary screen (AID 1110). To be noted: higher = more signal.
For experiment [4], the target named is Calmodulin-1 (Homo sapiens) (UniProt P0DP23). The experiment is described as follows: small molecules binding calmodulin-1 with EGTA – biochemical, small-molecule microarray, Cy5-labelled CALM1, profiling panel (AID 1111).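 Also: labelled calmodulin applied in Tris saline Tween buffer holding calcium plus EGTA and DTT.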 Conditions: Cy5-CALM1 binding fluorescence, higher = more signal.
The target is the same in experiment [5]. Description: small molecules binding Ca-loaded calmodulin-1 – biochemical, small-molecule microarray, Cy5-labelled CALM1, plus calcium, artefact control for SMM control-protein annotation, profiling panel (AID 1112).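 Also: score merges spot fluorescence with signal to noise from triplicate slides.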 To be noted: Cy5-CALM1 binding fluorescence, higher = more signal.
The nature of experiment [6]: probe aWnt5a binding to arrayed compounds – biochemical, biotinylated probe, 635/667 nm fluorescence, primary screen (AID 1113).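 Also: score merges 667 nm fluorescence intensity with signal-to-noise per printed feature.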 To be noted: small-molecule microarray, higher = more signal.
Experiment [7] can be described thus: probe aShh binding to arrayed compounds – biochemical, biotinylated probe, 635/667 nm fluorescence, primary screen (AID 1114).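 Also: probe is biotin-labelled aShh protein from a stem cell growth factor screen; measures binding of labelled protein to compounds printed on the slide; score merges feature fluorescence at 667 nm with signal-to-noise.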 Conditions: small-molecule microarray, higher = more signal.
The nature of experiment [8]: probe aNog binding to arrayed compounds – biochemical, biotinylated probe, 635/667 nm fluorescence, primary screen (AID 1115).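 Also: probe is biotinylated aNog protein used at 0.15 µg/mL for 1 h at 4 C; z-score combines 667 nm fluorescence of each spot with its signal to noise.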 Conditions: small-molecule microarray, higher = more signal.
Experiment [9] has as its target Torsin-1A-interacting protein 1 (Homo sapiens) (UniProt Q5JTV8). The experiment is described as follows: compound microarray binding of lysate hLAP1 – cell lysate, small-molecule microarray, COS7 lysate, 635/667 nm fluorescence, primary screen (AID 1116). To be noted: 635 nm fluorescence, higher = more signal.
In experiment [10] the target is Alpha-bungarotoxin (Bungarus multicinctus) (UniProt P60615). The experiment is described as follows: compounds binding labelled alpha-BTX control protein – biochemical, small-molecule microarray, Alexa647 label, 635/667 nm fluorescence, artefact control for SMM control protein annotation, profiling panel (AID 1117). To be noted: alpha-BTX-A647 binding fluorescence, higher = more signal.

The target in another experiment is Albumin (Bos taurus) (UniProt P02769). The experiment is described as follows: compounds binding labelled BSA control protein – biochemical, small-molecule microarray, Alexa647 label, 635/667 nm fluorescence, artefact control for SMM control protein annotation, profiling panel (AID 1118).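 Also: score merges 667 nm emission intensity and signal-to-noise per printed compound spot.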 To be noted: BSA-A647 binding, fluorescence 635 nm, higher = more signal.
Experiment [11] in a line: probe aXIP binding to arrayed compounds – biochemical, NeuroSMM set, 635/667 nm fluorescence, primary screen (AID 1119).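 Also: probe is the protein aXip251-270 applied at 1 µg/mL to compound-printed slides; binding of probe to printed compounds measured as 667 nm fluorescence plus signal to noise.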 To be noted: small-molecule microarray, higher = more signal, called active from +8 up or from −8 down.
Experiment [12] in a line: probe aNOTCH3 binding on compound microarray – biochemical, small-molecule microarray, 635/667 nm fluorescence, primary screen (AID 1120).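 Also: probe is a biotin-tagged antibody raised against NOTCH3 rather than NOTCH3 protein; score merges spot fluorescence near 667 nm with spot signal to noise.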 Conditions: higher = more signal.
The nature of experiment [13]: probe aNOTCH2 binding on compound microarray – biochemical, small-molecule microarray, 635/667 nm fluorescence, primary screen (AID 1121).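 Also: score merges feature fluorescence read at 667 nm with its signal to noise.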 Conditions: higher = more signal.
In experiment [14] the target is Carbonic anhydrase 2 (Homo sapiens) (UniProt P00918). Description: compounds binding carbonic anhydrase 2 – biochemical, small-molecule microarray, Alexa647-labelled CAII, profiling panel (AID 1122). To be noted: CAII-A647 binding fluorescence, higher = more signal.
A short description of experiment [15]: COS7 lysate on small-molecule microarray, probe aHis, 635 nm (AID 1123).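 Also: z-score combines 667nm fluorescence intensity with signal-to-noise per printed compound spot.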 To be noted: COS7 cell lysate, fluorescence, higher = more signal.
Experiment [16] is described as follows: probe aLAP1 signal on lysate-treated microarray – cell lysate, small-molecule microarray, COS7 lysate, primary screen (AID 1124).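 Also: lysate comes from COS7 cells expressing LAP1 and is applied at 0.3 µg/mL; score merges spot fluorescence near 667 nm with signal-to-noise over triplicate slides.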 Conditions: probe aLAP1, fluorescence, higher = more signal.
The subject of another experiment is Sam68 (KHDRBS1). The experiment is described as follows: compounds binding KHDRBS1 protein – biochemical, small-molecule microarray, 635 nm fluorescence, primary screen (AID 1125).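 Also: score merges 667 nm channel intensity with signal to noise over triplicate slides.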 Conditions: higher = more signal.
Experiment [17] concerns Chordin-like protein 2 (CHRDL2). The experiment is described as follows: compounds binding chordin-like 2 – biochemical, small-molecule microarray, 635 nm fluorescence, primary screen (AID 1126).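 Also: printed compound slides probed with Chrdl2 protein at 4 µg/mL for 1 h at 4 C; score merges 667 nm emission intensity with signal to noise over three replicate slides.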 Conditions: fluorescence 635 nm, higher = more signal.
Experiment [18] has as its target Concanavalin-A (Canavalia ensiformis) (UniProt P02866). Description: compounds binding concanavalin A lectin – biochemical, small-molecule microarray, Alexa647 label, 635 nm, artefact control for SMM control protein annotation, primary screen (AID 1127).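 Also: z combines 667 nm emission intensity with signal-to-noise across three replicate slides.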 To be noted: ConA-A647 binding fluorescence, higher = more signal.

Active and inactive are the calls of the source.

Sequence of Concanavalin-A (Canavalia ensiformis) (P02866 whole entry, looked up): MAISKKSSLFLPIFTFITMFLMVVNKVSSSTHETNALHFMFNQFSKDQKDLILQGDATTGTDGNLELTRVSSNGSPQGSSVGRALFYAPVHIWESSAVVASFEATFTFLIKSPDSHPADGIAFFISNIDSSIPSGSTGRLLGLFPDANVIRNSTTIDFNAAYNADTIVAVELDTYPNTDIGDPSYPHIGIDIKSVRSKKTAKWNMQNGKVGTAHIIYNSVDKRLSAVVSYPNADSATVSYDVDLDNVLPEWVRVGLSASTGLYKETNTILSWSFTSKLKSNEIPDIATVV
Sequence of Torsin-1A-interacting protein 1 (Homo sapiens) (Q5JTV8 whole entry, looked up): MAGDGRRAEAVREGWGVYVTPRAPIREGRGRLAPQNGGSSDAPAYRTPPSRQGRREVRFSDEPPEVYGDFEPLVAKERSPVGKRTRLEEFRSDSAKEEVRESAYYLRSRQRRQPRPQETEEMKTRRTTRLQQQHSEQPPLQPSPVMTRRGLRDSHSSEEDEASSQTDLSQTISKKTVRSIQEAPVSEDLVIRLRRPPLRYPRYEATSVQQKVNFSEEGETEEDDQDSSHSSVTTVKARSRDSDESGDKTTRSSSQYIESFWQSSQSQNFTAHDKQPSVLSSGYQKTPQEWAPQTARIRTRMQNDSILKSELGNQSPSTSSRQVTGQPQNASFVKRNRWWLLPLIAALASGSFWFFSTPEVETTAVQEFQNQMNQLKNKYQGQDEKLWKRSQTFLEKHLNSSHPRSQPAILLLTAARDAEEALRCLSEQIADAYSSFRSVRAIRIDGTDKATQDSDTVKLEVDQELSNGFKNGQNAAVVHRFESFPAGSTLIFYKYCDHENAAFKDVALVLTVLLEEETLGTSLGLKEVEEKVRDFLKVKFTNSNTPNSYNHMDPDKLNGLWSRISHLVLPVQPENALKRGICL
Sequence of Left-right determination factor 2 (Homo sapiens) (O00292 whole entry, looked up): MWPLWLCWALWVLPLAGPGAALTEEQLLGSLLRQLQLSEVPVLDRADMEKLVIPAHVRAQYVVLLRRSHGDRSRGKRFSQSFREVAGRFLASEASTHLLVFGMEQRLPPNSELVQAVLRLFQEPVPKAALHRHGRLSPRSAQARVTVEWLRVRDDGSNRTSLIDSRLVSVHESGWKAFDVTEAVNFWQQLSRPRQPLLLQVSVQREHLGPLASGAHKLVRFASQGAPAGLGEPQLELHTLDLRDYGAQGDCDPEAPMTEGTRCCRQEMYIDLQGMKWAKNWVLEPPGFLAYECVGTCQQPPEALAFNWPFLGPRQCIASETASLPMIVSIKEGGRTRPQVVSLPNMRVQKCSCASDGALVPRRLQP
Sequence of Alpha-bungarotoxin (Bungarus multicinctus) (P60615 whole entry, looked up): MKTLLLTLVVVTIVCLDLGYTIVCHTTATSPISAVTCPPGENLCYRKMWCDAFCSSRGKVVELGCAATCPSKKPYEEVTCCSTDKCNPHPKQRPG
Sequence of Albumin (Bos taurus) (P02769 whole entry, looked up): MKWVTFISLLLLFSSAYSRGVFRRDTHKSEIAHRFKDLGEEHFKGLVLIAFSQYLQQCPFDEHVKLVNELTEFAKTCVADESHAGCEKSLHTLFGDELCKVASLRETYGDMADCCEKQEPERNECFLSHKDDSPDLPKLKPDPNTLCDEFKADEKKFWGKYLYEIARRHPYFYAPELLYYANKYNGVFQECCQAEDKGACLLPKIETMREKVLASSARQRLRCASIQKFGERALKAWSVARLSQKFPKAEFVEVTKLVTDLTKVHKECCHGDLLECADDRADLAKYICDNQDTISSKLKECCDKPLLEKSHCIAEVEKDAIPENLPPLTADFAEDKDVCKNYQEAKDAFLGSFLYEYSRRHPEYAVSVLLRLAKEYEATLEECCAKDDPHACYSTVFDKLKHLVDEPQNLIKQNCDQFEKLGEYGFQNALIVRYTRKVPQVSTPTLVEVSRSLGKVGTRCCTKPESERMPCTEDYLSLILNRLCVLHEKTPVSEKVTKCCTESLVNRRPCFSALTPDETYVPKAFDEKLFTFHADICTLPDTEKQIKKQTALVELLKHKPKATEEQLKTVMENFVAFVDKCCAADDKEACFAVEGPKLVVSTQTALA

For `CS(=O)(=O)CCOC(=O)C1=CC(CCCO)=CC(c2ccc(CN3CCCC3)cc2)N(Cc2cc3c(cc2Br)OCO3)C=C1C(=O)OCCS(C)(=O)=O` (stereo not given), the composite z-score in experiment [1] was determined as 0.981; in [3], 0.538; in experiment [4], 1.33; in experiment [5], 0.484; in experiment [6], 0.0765; in experiment [7] it was 0.171. Further, the composite z-score in experiment [8] was 1.27; in experiment [9], 2.44; in experiment [10] it was 1.62; with Albumin (Bos taurus), 0.649; in experiment [12], 0.165; in [13] it was -0.0163. Moreover, the composite z-score was 0.804 in experiment [14]; 1.78 in [15]; 1.31 in [16]; 1.31 in the experiment with Sam68 (KHDRBS1); 0.373 in [17]; 1.08 in [18]. For the same molecule, the z-score in experiment [2] was -2.33. Also, in experiment [11], the composite Z-score is 1.09 (inactive).

`C=CCOC(=O)[C@H]1[C@@H]2C(=O)O[C@@H](c3ccccc3)[C@@H](c3ccccc3)N2[C@@H](c2ccc(OCCOC(=O)[C@@H]3C[C@@H]4C(=O)N[C@@H](CCCCN(C)C)C(=O)N4[C@@H]3c3ccc(O)cc3)cc2)[C@]12C(=O)Nc1ccc(I)cc12`: the composite z-score in experiment [1] was -0.562; in [3], 0.698; in experiment [4], 0.134; in experiment [5] it was -0.547; in [6], -0.113; in experiment [7], 0.462. Also, the composite z-score in experiment [8] was 1.18; in experiment [9], 1.36; in experiment [10], 1.32; with Albumin (Bos taurus), -0.342; in experiment [12] it was -0.0111; in [13], -0.18. The composite z-score is 0.574 in [14]; 1.66 in [15]; 0.278 in experiment [16]; 1.3 in the experiment on Sam68 (KHDRBS1); 1.24 in experiment [17]; 1.15 in experiment [18]. The z-score in experiment [2] was -2.99. The composite Z-score in experiment [11] is 0.711 (inactive).

For `C=CCNC(=O)[C@H]1[C@@H]2C(=O)O[C@@H](c3ccccc3)[C@@H](c3ccccc3)N2[C@@H](c2ccccc2OCCO)[C@]12C(=O)Nc1ccc(C#CC3=CCCCC3)cc12`, the composite z-score was 1.12 in experiment [1]; 0.531 in experiment [3]; 0.904 in experiment [4]; -0.321 in [5]; -0.1 in experiment [6]; 0.0588 in [7]. Also, the composite z-score in [8] was 0.163; in experiment [9] it was 0.358; in experiment [10] it was 0.99; with Albumin (Bos taurus), 0.039; in experiment [12] it was 0.0942; in experiment [13], -0.148. The composite z-score in experiment [14] worked out at 0.0836; in experiment [15], 1.19; in experiment [16] it was 1.37; with Sam68 (KHDRBS1) it was 1.29; in experiment [17], 0.495; in experiment [18], 1.02. In addition, the z-score in experiment [2] was -3.52. In addition, the composite Z-score in experiment [11] was 1.86 (inactive).

Consider `COC(=O)[C@@]1(Cc2ccccc2)[C@H]2c3cc(C(=O)N4CCCC4)n(Cc4cccc5ccccc45)c3C[C@H]2CN1C(=O)c1ccccc1`, for which the composite z-score in experiment [1] was 0.696; in experiment [3], -0.188; in experiment [4], 1.51; in experiment [5], 1.42; in experiment [6], 0.816; in experiment [7], 1.96. Besides, the composite z-score in experiment [8] was 0.714; in experiment [9], 0.434; in experiment [10], 0.645; in the experiment with Albumin (Bos taurus), 0.942; in experiment [12] it was 1.44; in experiment [13], 0.707. The composite z-score in [14] was 0.741; in experiment [15] it was 1.54; in [16], 0.539; in the experiment on Sam68 (KHDRBS1), 0.621; in experiment [17] it was -0.975; in experiment [18], 0.308. Moreover, the z-score in experiment [2] was -1.55. Besides, the composite Z-score in experiment [11] was 0.304 (inactive).

Consider `C=CCOC(=O)[C@@H]1[C@H]2C(=O)O[C@H](c3ccccc3)[C@H](c3ccccc3)N2[C@H](c2ccc(OCCOC(=O)[C@@H]3C[C@@H]4C(=O)N[C@@H](CCCCN(C)C)C(=O)N4[C@@H]3c3ccc(O)cc3)cc2)[C@@]12C(=O)Nc1ccc(I)cc12`, for which the composite z-score was 1.34 in experiment [1]; 0.696 in [3]; 0.846 in experiment [4]; -0.0759 in [5]; -0.0927 in [6]; 0.432 in experiment [7]. Also, the composite z-score is -0.12 in experiment [8]; 0.454 in experiment [9]; 0.78 in experiment [10]; 0.848 with Albumin (Bos taurus); 0.0738 in experiment [12]; -0.177 in experiment [13]. The composite z-score is 0.275 in experiment [14]; 1.83 in [15]; -0.157 in [16]; 1.29 with Sam68 (KHDRBS1); 1.15 in experiment [17]; 1.16 in [18]. In [2], this molecule registered a z-score of -2.84. Besides, the composite Z-score in experiment [11] is 0.412 (inactive).

For the molecule `CCN(CC)c1ccc(N2CC=CC34O[C@@H]5/C=C\CCC(C)OC(=O)C5[C@H]3C(=O)N(C(CO)C(C)C)[C@@H]4C2=O)cc1` (stereo not given in full), the composite z-score in experiment [1] is -0.0747; in experiment [3], -0.896; in experiment [4] it was -0.55; in [5], -0.866; in [6] it was -0.062; in [7], 0.214. Moreover, the composite z-score was -0.287 in [8]; -0.251 in [9]; 0.174 in [10]; -0.451 with Albumin (Bos taurus); -0.222 in [12]; -0.175 in [13]. Moreover, the composite z-score in experiment [14] is 0.894; in [15] it was 0.595; in [16] it was -0.387; with Sam68 (KHDRBS1) it was 0.213; in experiment [17] it was -0.263; in [18] it was -1.77. The molecule also displayed a z-score in experiment [2] of -0.668. Besides, the composite Z-score in experiment [11] is 0.211 (inactive).
